# Bioassay records from PubChem.
# DT40 TDP1 no CPT = qHTS for Inhibitors of human tyrosyl-DNA phosphodiesterase 1 (TDP1): qHTS in cells in absence of CPT. Potency, µM (top dose mostly 46.2 µM), for inactives: at the highest dose activity change, negative = growth inhibition, actives largely listed as inhibitors. DT40 Tdp1-/- hTDP1 cells, no CPT, ATP luminescence, 48 h. 420,000 tested, 15% active; note: % is set by controls: 0 for no effect and ±100 for the full control effect; nearly all actives have a fitted effect of over 55% in size
#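 DT40 Tdp1-/-;hTDP1 cells, no CPT (DMSO vehicle only), 400 cells/well; compounds pin-transferred; ≥48 hr, 37 °C; CellTiter-Glo 30 min RT dark, luminescence read.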
# DT40 TDP1 CPT = growth inhibition of DT40 Tdp1-/-;hTDP1 cells with camptothecin (screen for TDP1 inhibitors); chicken DT40 Tdp1-/-;hTDP1 cells + 20 nM CPT, ATP luminescence, 48 h; Potency, µM (doses to about 46.2 µM), for inactives: at the top dose activity change, negative = growth inhibition, actives largely listed as inhibitors; 420,000 tested, 12% active; AID 686979; note: % is set by controls: 0 for no effect and ±100 for the full control effect; nearly all actives have a fitted effect of over 55% in size
#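 Chicken DT40 Tdp1-/- cells stably complemented with human TDP1 were seeded at 400 cells/well in medium containing 20 nM camptothecin, exposed to pin-transferred compounds, and grown at 37 °C for at least 48 hr. Viability was read as ATP luminescence.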
# HT1080 IDH1KD tx = kills HT-1080 cells with IDH1 knockdown. 360,000 tested, 2% active. Potency, µM (titrated, usually from 46.1 µM), for inactives: top-dose activity, negative = toxicity, usual class: cytotoxic. HT-1080 IDH1 knockdown viability, ATP luminescence, 48 h;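 note: 0% = DMSO wells and -100% = cell-free medium wells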
#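 % activity derives from luminescence (CellTiter-Glo), normalised to DMSO and no-cell wells. HT-1080-IDH1KD cells, 750/well, had 48 h compound exposure at 37 °C.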
# TGFb inhibitor = TGF-b pathway inhibition; 410,000 tested, 1.2% active; Potency, µM (series often up to 46.1 µM), for the others: top-dose activity, negative = inhibition, most hits filed as inhibitors; HepG2 CAGA-GFP TGF-b/SMAD3 reporter, GFP fluorescence, 18 h; TGF-beta stimulated, 500 pg/mL final; note: % is set by controls: 0 for no effect and ±100 for the full control effect; nearly all actives have a fitted effect of over 65% in size
#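 Smad-responsive CAGA-GFP expression was quantified in HEPG2 cells exposed to compounds and 500 pg/mL final TGF-beta for 18 h at 37 degrees C; unstimulated wells defined full inhibition.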
# HepG2 viability = HepG2 cytotoxicity, counter-screen for TGF-b inhibitors. 410,000 tested, 0.76% active. Potency, µM (top dose mostly 46.1 µM), for inactives: top-dose activity change, negative = cytotoxicity, usual class: cytotoxic. HepG2 CAGA-GFP viability, ATP luminescence, 18 h. AID 588856
#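 CellTiter-Glo luminescence gave cytotoxicity after 18 hours at 37 degrees C. The cells were HepG2 CAGA-GFP in 1% FBS DMEM, stimulated with 500 pg/mL TGF-beta after compound addition. %Activity was normalised to no-cell wells (complete cell-killing) and DMSO (no toxicity), and curves were fitted and classified.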
# HT1080NT lethal = kills 2HG-producing HT-1080-NT fibrosarcoma cells; HT-1080-NT fibrosarcoma viability, CellTiter-Glo ATP luminescence, 48 h; Potency, µM (doses to about 46.1 µM), for inactives: at the highest dose activity, negative = less viability, usual class: cytotoxic; 360,000 tested, 1.6% active; AID 686970;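 note: NT is the 2HG producing partner of a matched IDH1 knockdown line; 0% = DMSO-treated cells and -100% = media-only wells without cells; nearly all actives have a fitted effect of over 55% in size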
#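 750 cells/well, RPMI + 5% FBS; 2 h settle, compound pin-transfer, 48 h at 37 degrees C. CellTiter-Glo 10 min RT, luminescence. Normalized to DMSO and media-only wells.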
# Numbers without * were called inactive; ? = inconclusive; . = not tested or not shown. A selection: hits, their analogues and other compounds. The true share with any hit is near 17%. Calls come from the whole dose curve; as a rule, active = well fitted curve in the direction sought with a large enough effect; inconclusive = small, poorly fitted or top-dose-only effect, or another doubt; inactive = no such curve, though single readings can be large; an effect the other way counts as inactive or inconclusive. Potency is the fitted concentration of half-maximal effect.
SMILES,DT40 TDP1 no CPT,DT40 TDP1 CPT,HT1080 IDH1KD tx,TGFb inhibitor,HepG2 viability,HT1080NT lethal
O=C(Nc1ccc2oc(-c3ccccc3)nc2c1)c1cccnc1,-25%,-23%,-1%,1%,4%,1%
O=C(COC(=O)c1ccc([N+](=O)[O-])s1)Nc1ccccc1,-12%,?,20%,-6%,-10%,16%
CC1(C(=O)NS(=O)(=O)c2ccc(Cl)s2)CCN1C(=O)c1ccc(C2CCCCC2)cc1 (configuration not stated),-11%,-6%,12%,16%,-15%,0%
NC(CCc1ccccc1)c1csc(Nc2ccc(C(F)(F)F)cn2)n1 (configuration not stated),?,21µM*,?,?,-96%,-28%
Cc1cc(C)c(NC(=O)c2c(C)oc3c2C2=NCCN2C=N3)c(C)c1,16µM*,16µM*,.,?,1%,.
Cc1cccc(N(CC(=O)NCCc2ccccc2)S(=O)(=O)c2ccccc2)c1C,18µM*,16µM*,.,?,0%,.
Cc1c(C)n(Cc2ccc(F)cc2)c2ccc(C(=O)N3CCN(c4ccccn4)CC3)cc12,-3%,3%,2%,?,-7%,-25%
Cc1ccc(-c2nnc(-c3ccccc3S(=O)(=O)Cc3ccc(Cl)cc3)o2)cc1,23µM*,?,-23%,?,6%,-26%
COc1ccc(C(=O)N2CCN(C(=O)c3ccc(-c4ccccc4)cc3)CC2)cc1OC,?,-19%,-12%,4%,-1%,-14%
COCCCNC(=O)CSC1=Nc2ccccc2C2=NC(CCC(=O)NCc3ccccc3OC)C(=O)N12 (configuration not stated),18µM*,16µM*,.,-27%,-17%,.
c1ccc(-c2nc(NCCCn3ccnc3)c3oc4ccccc4c3n2)cc1,?,?,?,?,20µM*,?
CCCCCCN1C[C@@H](O)[C@H](n2cc(C3CC3)nn2)C[C@@H]1c1ccc(C)cc1,?,-20%,-2%,20%,-17%,2%
CCCn1c2ccc(F)cc2c2nnc(SCCN3CCOCC3)nc21,?,18µM*,?,0%,2%,-16%
CCCCCCCCN1C(=O)[C@H](CC(=O)NCc2cccs2)C[C@@]2(C(=O)OC)CC(C)(C)CC=C12,8.2µM*,15µM*,?,.,.,?
COc1ccc(C(=O)Nc2cccc(-c3ccc(N4CCOCC4)nn3)c2)cc1OC,9.2µM*,18µM*,2%,?,-39%,-14%
O=C(NNC(=O)c1cccs1)c1ccncc1,1%,-1%,-13%,7%,2%,-8%
CN(C(=O)CSc1nc2ccccc2n1CC(=O)N(C)c1ccc(F)cc1)c1ccccc1,21µM*,18µM*,.,-21%,-27%,.
CC1=C(C(=O)N2CCCCCC2)CC(CC(=O)NC2CCCC2)C(=O)N1Cc1ccccc1 (configuration not stated),-16%,-29%,15%,-1%,14%,14%
Cc1ccccc1C(=O)N1CCC2CC1c1cc(Cl)ccc12 (configuration not stated),?,-24%,1%,-24%,-23%,5%
CC(C)(C)c1ccc(NC(=O)COC(=O)c2ccc(NS(=O)(=O)c3ccc(F)c(F)c3)cc2)cc1,?,-21%,-15%,14µM*,-46%,0%
COc1ccc(N(CC(=O)N2CCN(c3ccccc3)CC2)S(=O)(=O)c2c(C)nn(C)c2C)cc1,?,4%,.,4%,4%,.
O=C(OCC1OC(n2cc(Br)c(=O)[nH]c2=O)C(Br)C1O)c1ccccc1 (configuration not stated),?,0%,-2%,2%,0%,13%
CC1CCN(Cc2c(C(=O)N/N=C/c3cccc(C(F)(F)F)c3)nnn2-c2nonc2N)CC1,15µM*,15µM*,?,-11%,-26%,-18%
COc1ccccc1-c1noc(-c2ccc(N3CCOCC3)c([N+](=O)[O-])c2)n1,13µM*,21µM*,.,-1%,-4%,.
CCOC(=O)CN1C(=O)N[C@@H](CCc2ccccc2)C(C(C)=O)=C1C,-18%,-2%,2%,6%,-4%,0%
SMILES,DT40 TDP1 no CPT,DT40 TDP1 CPT,HT1080 IDH1KD tx,TGFb inhibitor,HepG2 viability,HT1080NT lethal
CCCCN(C)c1c(C)nc2ccc(C(=O)Nc3cc(-c4ccccc4)ccc3OC)cn12,16µM*,13µM*,?,?,13µM*,?
Cc1ccc2nc(-c3ccc(N4CCOCC4)cc3)c(Nc3ccccc3C)n2c1,18µM*,16µM*,.,-2%,-98%,.
COc1ccc(-c2cc(C(=O)N/N=C(\C)c3cccnc3)c3ccccc3n2)c(OC)c1,13µM*,10µM*,4%,-27%,-17%,-1%
Cc1ccc(C(=O)COC(=O)C(CC(C)C)NC(=O)C2CCC(C)CC2)cc1 (configuration not stated),?,?,.,30%,7%,.
NC(=O)c1cccc(-c2coc3c(C(=O)NCCc4ccccc4)cccc23)c1,?,?,-22%,10%,-31%,-5%
COc1ccc(-n2c(=O)c(-c3cccs3)nc3cnc(Nc4cccc(OC)c4)nc32)cc1,23µM*,-15%,.,.,.,.
CC1=NN(C(=S)Nc2ccccc2)C(c2ccccc2)C1 (configuration not stated),-11%,-3%,-8%,4%,3%,-7%
Cc1[nH]c2ccccc2c1C(=O)/C=C\c1ccccc1Cl,?,21µM*,?,-13%,-3%,?
O=C(NCC(c1ccco1)N1CCc2ccccc2C1)c1ccc(Cl)cc1 (configuration not stated),?,?,-3%,-12%,-2%,-2%
COc1ccccc1Nc1nnc(SCC(=O)NC(=O)Nc2ccc3c(c2)OCCO3)s1,?,?,8%,7%,-9%,9%
O=C(/C=C/c1ccco1)Nc1cccnc1,11%,5%,21%,-11%,-18%,24%
O=c1[nH]c(CSc2nc3ccccc3[nH]2)nc2c1cnn2-c1ccccc1,21µM*,26µM*,?,-2%,-41%,23µM*
CC(C)(C)n1ncc2c(=O)n(Cc3ccc(F)cc3Cl)cnc21,.,.,.,-6%,-38%,.
